From PubChem BioAssay (EPA / NIEHS)
The source holds several records for some structures; these can differ, active in one and inactive in another. The source made the active and inactive calls. How the source made its calls: active means hit-call score of the fitted dose curve at least 0.9, where 1 is the maximum; inactive means score below 0.9.

Test: ATG_PXRE_CIS: Attagene CIS-FACTORIAL HepG2 Assay for human Pregnane X Receptor Element (PXRE) (AID 2282957)
Conditions: HepG2 Attagene CIS-FACTORIAL PXRE reporter, mRNA; actives raise or lower the signal
Experimental: ATG_CIS is a cell-based, multiplexed-readout assay that uses HepG2, a human liver cell line, with measurements taken at 24 hours after chemical dosing in a 24-well plate.ATG_PXRE_CIS is one of 52 assay component(s) measured or calculated from the ATG_CIS assay. It is designed to make measurements of mRNA induction, a form of inducible reporter, as detected with fluorescence intensity signals by Reverse transcription polymerase chain reaction (RT-PCR) and Capillary electrophoresis technology.Data from the assay component ATG_PXRE_CIS was analyzed into 1 assay endpoint. This assay endpoint, ATG_PXRE_CIS, was analyzed with bidirectional fitting relative to DMSO as the negative control and baseline of activity. Using a type of inducible reporter, measures of mRNA for gain or loss-of-signal activity can be used to understand the reporter gene at the transcription factor-level as they relate to the gene NR1I2. Furthermore, this assay endpoint can be referred to as a primary readout, because this assay has produced multiple assay endpoints where this one serves a reporter gene function. To generalize the intended target to other relatable targets, this assay endpoint is annotated to the nuclear receptor intended target family, where the subfamily is non-steroidal.
Human liver HepG2 cells are transiently transfected with multiple reporter transcription units (MRTUs) in 6-well plates using FuGene 6 reagent (Roche; 3 ml FuGene/1 mg DNA). The MRTU constructs are regulated by a cis-regulating element (promoter). […] A major difference between the CIS and TRANS system is that in CIS activities of endogenous TFs are measured, whereas the TRANS assay evaluates changes in activities of exogenous, chimeric NR-Gal4 proteins. […] At the end of 24 hour incubation, total RNA was isolated using TriZol reagent (Invitrogen). The isolated RNA is then reverse-transcribed using oligo(dT) primer and Mo-MLV reverse transcriptase (Invitrogen) with DNAse I (Ambion) treatment for 30 min. The one-tenth of the produced cDNA was amplified by PCR using Taq DNA polymerase (Invitrogen) and two reporter sequence-specific primers. The PCR products were fluorescently labeled by primer extension with 6-arboxyfluorescein (6-FAM) 5'-labeled reporter sequence-specific primer (2 min at 95 C, 20 s at 68 C and 10 min at 72 C) and these products were digested with 5U of HpaI (New England Biolabs) for 2h at 37 C. The fragments were purified using Qiaquick PCR columns (Qiagen), analyzed on an ABI 3130xL genetic analyzer (Applied Biosystems) with peak positions identified by using a set of X-rhodamine (ROX)-labeled MapMarker1000 molecular weight standards (BioVentures). The raw capillary electrophoresis data was processed using Attagraph software (Attagene).

Structure (SMILES)	AC50	outcome
O=Cc1ccccc1O	100 µM (active)	
C=CCOCC(O)CO (stereo not given)		inactive
O=C1OC2(c3ccc(O)cc3Oc3cc(O)ccc32)c2ccccc21	0.741 µM (active)	
CC(C)Cc1ccccc1		inactive
c1coc(CNc2ncnc3nc[nH]c23)c1	44 µM (active)	
CCC(=O)OC(C)(C)C1CC=C(C)CC1 (stereo not given)	27.4 µM (active)	
OC[C@H]1O[C@@H](O[C@H]2[C@H](O)[C@@H](O)[C@H](O)O[C@@H]2CO)[C@H](O)[C@@H](O)[C@H]1O		inactive
CCCCCCCCCCCCCCCCCC(=O)OCCCCCCCCCCCCCC(C)C	46.9 µM (active)	
C=C(C)C(=O)OCCOCCOC(=O)C(=C)C		inactive
COc1ccccc1O	69.3 µM (active)	
C1=COCCC1		inactive
CC(=O)CC(C)(C)C1CCCCC1	30.7 µM (active)	
Cc1cccc(C)c1	34.4 µM (active)	
CCOC(=O)C=Cc1ccccc1	27.8 µM (active)	
CC(C)CCCC(C)(C)O		inactive
C=C(C)CCCC(C)CCO (stereo not given)	6.72 µM (active)	
C=C(C)C(=O)OCCC[Si](OC)(OC)OC		inactive
CC(C)(O)CCc1ccccc1		inactive
[O-]/[N+](=N\O)c1ccccc1	26.6 µM (active)	

Structure (SMILES)	AC50	outcome
C[C@]12CC[C@@H]3c4ccc(O)cc4CC[C@H]3[C@@H]1CC[C@@H]2O	5.88 µM (active) [middle of 4 runs]	inactive
CC/C=C\C#N		inactive
CCC(C)(C)C1CCC(=O)CC1	5.24 µM (active)	
O=C(O)c1ccccc1O		inactive
CCC=C(C)C=O	24.7 µM (active)	
CCOC(=O)COC(=O)c1ccccc1C(=O)OCC	50.1 µM (active)	
O=C(O)CS		inactive
c1ccc(Cc2ccccc2)cc1		inactive
O=c1cc[nH]cc1	21 µM (active)	
FC(F)(F)c1ccc(Cl)c(Cl)c1	27.9 µM (active)	
C=CCOC(=O)/C=C\C(=O)OCC=C	20.1 µM (active)	
CC(O)CNCC(C)O (stereo not given)		inactive
CC(CO)(CO)[N+](=O)[O-]		inactive
C=CCCCCCCCCC(=O)OCC		inactive
O=C(c1ccc(OCCN2CCCCC2)cc1)c1c(-c2ccc(O)cc2)sc2cc(O)ccc12	2.79 µM (active) [middle of 4 runs]	inactive
OCCCO		inactive
CCC(C)(C)C1CCC(OC)CC1 (stereo not given)	3.33 µM (active)	
CCCCOCCOCCOCCO		inactive
CC(=O)CCC(=O)O	63.8 µM (active)	
